Results from the supplement of paper PMC10849652.
Of roughly 8,800 targets only a part is listed; those with a hit were picked by preference. About 0.5% of all pairs of compound and target were hits.

compound: CCn1cc(-c2ccnc3[nH]c(-c4cccc(CN(C)C)c4)cc23)c(-c2ccc(NC(=O)N(C)C)cc2)n1; assay: log2 fold change, soluble protein after heating vs DMSO (PISA); higher = thermal stabilisation; K562 lysate, 10 uM; active = over 0.2 and 3.5 SD of the protein, either way, in both replicates (recomputed)
Summary of the method: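 Quantification was by TMTpro 16plex LC-MS/MS with equalised channel sums, applied to the supernatant after 21,000xg for 90 min. Samples were crude K562 extract at 1 mg/mL protein in PBS pH 7.4 with 1 mM MgCl2, treated with 10 μM compound for 30 min, heated for 3 min across 48°C-58°C, pooled and brought to 0.5% NP-40 at 4°C. Values are log-two fold changes in thermal stability relative to solvent controls, from duplicates.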

Sequence of UniProt Q96K49 (Q96K49 whole entry, looked up): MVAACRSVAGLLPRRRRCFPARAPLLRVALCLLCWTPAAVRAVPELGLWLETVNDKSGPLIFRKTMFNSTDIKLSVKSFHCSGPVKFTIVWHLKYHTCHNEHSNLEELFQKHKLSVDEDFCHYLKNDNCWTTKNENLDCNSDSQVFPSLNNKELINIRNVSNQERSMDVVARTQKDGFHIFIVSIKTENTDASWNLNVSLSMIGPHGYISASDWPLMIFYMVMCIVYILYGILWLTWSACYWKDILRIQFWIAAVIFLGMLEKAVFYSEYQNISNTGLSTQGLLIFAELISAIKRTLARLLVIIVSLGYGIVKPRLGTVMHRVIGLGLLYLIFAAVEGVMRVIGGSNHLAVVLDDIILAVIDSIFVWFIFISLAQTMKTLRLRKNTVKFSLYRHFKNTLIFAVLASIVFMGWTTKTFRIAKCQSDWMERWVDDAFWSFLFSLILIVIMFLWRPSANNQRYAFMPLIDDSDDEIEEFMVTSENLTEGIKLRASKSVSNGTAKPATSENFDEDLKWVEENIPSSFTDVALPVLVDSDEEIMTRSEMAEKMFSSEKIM
Sequence of UniProt Q5TAX3 (Q5TAX3 whole entry, looked up): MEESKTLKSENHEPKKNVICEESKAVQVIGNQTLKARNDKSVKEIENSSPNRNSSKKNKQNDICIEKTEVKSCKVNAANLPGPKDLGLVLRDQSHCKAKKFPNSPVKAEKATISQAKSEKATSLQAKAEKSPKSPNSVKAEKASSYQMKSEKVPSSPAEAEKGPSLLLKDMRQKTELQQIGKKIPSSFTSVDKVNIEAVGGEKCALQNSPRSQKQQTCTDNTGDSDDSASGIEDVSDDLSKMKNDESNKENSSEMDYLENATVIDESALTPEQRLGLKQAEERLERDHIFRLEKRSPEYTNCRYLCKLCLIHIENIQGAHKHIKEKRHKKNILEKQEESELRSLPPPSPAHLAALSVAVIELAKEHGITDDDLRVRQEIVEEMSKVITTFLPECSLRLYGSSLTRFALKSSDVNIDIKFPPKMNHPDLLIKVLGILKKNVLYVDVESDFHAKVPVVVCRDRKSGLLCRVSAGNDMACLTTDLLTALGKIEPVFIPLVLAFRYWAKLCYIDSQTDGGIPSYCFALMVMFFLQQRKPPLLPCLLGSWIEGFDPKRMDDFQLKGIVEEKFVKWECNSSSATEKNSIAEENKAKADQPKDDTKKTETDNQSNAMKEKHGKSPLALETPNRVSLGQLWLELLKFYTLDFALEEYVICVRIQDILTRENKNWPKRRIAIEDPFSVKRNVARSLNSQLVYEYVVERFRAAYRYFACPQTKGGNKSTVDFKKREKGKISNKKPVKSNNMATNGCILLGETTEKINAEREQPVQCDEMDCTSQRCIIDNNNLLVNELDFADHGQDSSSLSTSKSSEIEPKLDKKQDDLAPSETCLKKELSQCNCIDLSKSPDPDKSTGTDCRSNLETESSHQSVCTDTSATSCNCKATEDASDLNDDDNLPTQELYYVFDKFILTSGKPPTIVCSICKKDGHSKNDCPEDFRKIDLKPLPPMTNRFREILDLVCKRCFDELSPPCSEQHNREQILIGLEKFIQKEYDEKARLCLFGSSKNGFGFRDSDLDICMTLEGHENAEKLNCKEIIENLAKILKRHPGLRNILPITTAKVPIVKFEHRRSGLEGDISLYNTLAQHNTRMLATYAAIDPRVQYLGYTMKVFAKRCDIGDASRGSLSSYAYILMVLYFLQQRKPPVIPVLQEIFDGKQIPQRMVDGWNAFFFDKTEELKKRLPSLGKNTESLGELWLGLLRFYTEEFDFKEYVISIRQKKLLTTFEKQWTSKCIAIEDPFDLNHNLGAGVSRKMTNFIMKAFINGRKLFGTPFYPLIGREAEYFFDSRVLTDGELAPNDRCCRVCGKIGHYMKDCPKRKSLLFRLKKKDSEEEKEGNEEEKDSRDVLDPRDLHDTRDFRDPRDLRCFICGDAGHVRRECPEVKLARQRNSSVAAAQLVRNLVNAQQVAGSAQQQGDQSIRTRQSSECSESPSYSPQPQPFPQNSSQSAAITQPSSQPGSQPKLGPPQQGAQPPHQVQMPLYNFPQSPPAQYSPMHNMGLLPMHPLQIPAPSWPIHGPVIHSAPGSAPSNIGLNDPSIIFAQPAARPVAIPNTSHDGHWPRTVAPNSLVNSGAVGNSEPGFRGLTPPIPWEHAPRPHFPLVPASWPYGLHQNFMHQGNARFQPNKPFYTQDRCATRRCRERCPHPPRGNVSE
Sequence of UniProt Q9NZ01 (Q9NZ01 whole entry, looked up): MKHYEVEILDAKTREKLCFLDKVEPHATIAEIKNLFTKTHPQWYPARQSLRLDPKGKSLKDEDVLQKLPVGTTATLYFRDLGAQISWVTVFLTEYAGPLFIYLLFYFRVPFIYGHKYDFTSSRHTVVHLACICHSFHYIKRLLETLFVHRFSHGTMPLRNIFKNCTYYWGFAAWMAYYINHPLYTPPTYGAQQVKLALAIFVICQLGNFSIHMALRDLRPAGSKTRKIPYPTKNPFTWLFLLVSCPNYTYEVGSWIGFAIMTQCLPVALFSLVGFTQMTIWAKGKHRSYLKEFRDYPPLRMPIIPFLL
Sequence of UniProt Q96CW5 (Q96CW5 whole entry, looked up): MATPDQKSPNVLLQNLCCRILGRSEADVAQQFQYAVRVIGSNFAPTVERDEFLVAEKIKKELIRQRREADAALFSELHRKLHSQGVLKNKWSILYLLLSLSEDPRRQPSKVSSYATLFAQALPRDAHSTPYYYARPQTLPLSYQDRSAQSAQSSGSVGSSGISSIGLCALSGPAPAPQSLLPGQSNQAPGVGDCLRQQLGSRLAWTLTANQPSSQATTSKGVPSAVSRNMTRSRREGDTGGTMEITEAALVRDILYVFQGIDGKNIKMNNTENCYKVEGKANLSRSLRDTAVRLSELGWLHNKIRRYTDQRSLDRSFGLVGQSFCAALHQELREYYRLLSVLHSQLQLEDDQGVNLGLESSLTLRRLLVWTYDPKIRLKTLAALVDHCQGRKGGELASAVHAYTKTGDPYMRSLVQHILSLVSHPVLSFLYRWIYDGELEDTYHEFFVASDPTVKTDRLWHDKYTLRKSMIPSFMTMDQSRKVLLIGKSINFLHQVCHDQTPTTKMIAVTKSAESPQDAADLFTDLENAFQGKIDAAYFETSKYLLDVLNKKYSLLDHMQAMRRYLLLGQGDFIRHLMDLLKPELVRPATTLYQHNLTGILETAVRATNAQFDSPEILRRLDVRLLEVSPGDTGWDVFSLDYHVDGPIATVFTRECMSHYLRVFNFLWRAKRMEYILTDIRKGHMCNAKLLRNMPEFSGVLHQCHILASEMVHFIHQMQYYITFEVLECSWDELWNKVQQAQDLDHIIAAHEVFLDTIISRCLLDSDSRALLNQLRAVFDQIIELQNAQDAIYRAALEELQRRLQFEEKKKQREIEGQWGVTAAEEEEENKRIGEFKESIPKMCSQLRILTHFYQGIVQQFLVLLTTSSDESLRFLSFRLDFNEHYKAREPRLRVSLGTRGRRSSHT
Sequence of UniProt Q5TEJ8 (Q5TEJ8 whole entry, looked up): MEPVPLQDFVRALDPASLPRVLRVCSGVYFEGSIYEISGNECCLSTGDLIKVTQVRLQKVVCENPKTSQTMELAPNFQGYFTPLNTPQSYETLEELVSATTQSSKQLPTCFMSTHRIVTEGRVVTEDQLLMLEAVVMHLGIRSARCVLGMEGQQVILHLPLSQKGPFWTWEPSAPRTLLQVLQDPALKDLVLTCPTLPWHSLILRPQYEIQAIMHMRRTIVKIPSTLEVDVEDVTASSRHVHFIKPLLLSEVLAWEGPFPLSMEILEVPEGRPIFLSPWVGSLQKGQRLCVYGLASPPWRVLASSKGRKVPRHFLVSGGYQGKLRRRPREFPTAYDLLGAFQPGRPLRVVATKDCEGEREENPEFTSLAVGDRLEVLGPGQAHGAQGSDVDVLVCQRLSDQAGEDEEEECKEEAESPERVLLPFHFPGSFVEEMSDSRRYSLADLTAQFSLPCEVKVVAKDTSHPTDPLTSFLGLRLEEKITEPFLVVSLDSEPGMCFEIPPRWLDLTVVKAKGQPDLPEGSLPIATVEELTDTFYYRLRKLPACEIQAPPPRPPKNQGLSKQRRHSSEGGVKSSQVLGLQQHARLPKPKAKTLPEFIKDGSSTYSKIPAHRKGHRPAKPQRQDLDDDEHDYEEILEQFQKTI
Sequence of UniProt Q96S44 (Q96S44 whole entry, looked up): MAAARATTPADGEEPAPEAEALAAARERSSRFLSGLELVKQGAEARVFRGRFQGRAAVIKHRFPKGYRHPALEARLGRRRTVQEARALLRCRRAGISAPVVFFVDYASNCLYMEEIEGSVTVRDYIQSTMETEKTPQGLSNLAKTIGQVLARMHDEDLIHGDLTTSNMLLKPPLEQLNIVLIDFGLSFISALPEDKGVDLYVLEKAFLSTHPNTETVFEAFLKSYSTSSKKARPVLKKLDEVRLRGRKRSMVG
Sequence of UniProt P28289 (P28289 whole entry, looked up): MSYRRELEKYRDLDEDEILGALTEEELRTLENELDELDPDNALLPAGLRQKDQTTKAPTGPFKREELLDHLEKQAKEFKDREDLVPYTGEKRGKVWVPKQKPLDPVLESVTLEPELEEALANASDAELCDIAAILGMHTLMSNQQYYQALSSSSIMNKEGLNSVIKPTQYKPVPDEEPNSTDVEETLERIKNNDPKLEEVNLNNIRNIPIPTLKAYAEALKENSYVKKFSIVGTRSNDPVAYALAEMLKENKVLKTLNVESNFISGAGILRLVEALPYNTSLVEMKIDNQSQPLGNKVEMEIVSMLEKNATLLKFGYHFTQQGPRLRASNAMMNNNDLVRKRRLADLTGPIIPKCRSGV
Sequence of UniProt Q13595 (Q13595 whole entry, looked up): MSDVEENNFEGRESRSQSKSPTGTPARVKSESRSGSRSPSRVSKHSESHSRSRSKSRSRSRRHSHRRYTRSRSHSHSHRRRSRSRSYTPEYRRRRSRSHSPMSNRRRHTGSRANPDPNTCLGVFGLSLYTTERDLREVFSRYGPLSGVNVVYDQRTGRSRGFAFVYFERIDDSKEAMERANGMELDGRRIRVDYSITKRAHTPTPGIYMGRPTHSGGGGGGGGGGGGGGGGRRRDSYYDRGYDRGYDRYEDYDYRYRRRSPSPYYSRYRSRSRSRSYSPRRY

log2 fold change, inactive:
TPP2 (UniProt Q5VZU9) -0.147, TUBGCP3 (UniProt Q96CW5) -0.016, TEX30 (UniProt Q5JUR7) -0.301, TPM1 isoform 4 (UniProt P09493) 0.106, TRAPPC9 isoform 2 (UniProt Q96Q05) 0.011, TUT4 (UniProt Q5TAX3) -0.085, TRIM33 (UniProt H0Y612) -0.017, TECR (UniProt Q9NZ01) 0.014, TP53RK (UniProt Q96S44) 0.025, THEMIS2 (UniProt Q5TEJ8) -0.019, TTC38 (UniProt Q5R3I4) 0.189, TPM4 (UniProt P67936) 0.037, TMOD1 (UniProt P28289) 0.041, TOX4 (UniProt O94842) -0.235, TMEM199 (UniProt Q8N511) -0.06, UBE4A isoform 2 (UniProt Q14139) -0.03, TMEM87B (UniProt Q96K49) 0.074, TMPO (UniProt P42167) 0.033, TTI2 (UniProt Q6NXR4) 0, TUBB3 (UniProt Q13509) -0.002, TUBB (UniProt P07437) -0.041, TLK1 isoform 2 (UniProt Q9UKI8) -0.092, TRA2A (UniProt Q13595) -0.023
